The source of these data is paper PMC11006913.

Numbering of substitutions follows the chain as printed.

Assay in all cases: PBM; 200 nM protein, PBS
Settings in all cases: dsDNA, one strand shown

The target of experiment [1] is HOXB4 (Homo sapiens, UniProt P17483 148-234).
In experiment [2] the target is T1, VENTX (Homo sapiens, UniProt O95231 78-163, R121Q).
T1 sequence: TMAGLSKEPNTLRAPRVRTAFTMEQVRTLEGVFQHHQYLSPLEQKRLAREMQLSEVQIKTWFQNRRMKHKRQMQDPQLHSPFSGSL

Experiment [3] concerns the target HOXA4 (Homo sapiens, UniProt Q00056 201-287, W262R).
Another experiment has as its target ALX4 (Homo sapiens, UniProt Q9H161 200-286).
In experiment [4] the target is T2, PAX4 (Homo sapiens, UniProt O43316 9-242, R200K).
T2 sequence: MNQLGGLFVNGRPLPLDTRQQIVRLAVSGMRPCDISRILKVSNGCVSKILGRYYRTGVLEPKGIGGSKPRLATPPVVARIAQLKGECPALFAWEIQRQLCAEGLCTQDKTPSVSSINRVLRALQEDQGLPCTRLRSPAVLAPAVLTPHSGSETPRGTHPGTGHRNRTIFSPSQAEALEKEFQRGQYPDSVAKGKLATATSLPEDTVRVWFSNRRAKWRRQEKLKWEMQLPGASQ

Experiment [5] concerns the target PRRX1 (Homo sapiens, UniProt P54821 80-166, F113S).
In experiment [6] the target is T3, VENTX (Homo sapiens, UniProt O95231 78-163, Y115F).
T3 sequence: T1 sequence with Y38F, Q44R

The next experiment concerns the target HOXA2 (Homo sapiens, UniProt O43364 129-215, R185T).
The target of experiment [7] is HOXA4 (Homo sapiens, UniProt Q00056 201-287, R217L).
HOXA4 (Homo sapiens, UniProt Q00056 201-287, R217L), sequence (Q00056 201-287 R217L): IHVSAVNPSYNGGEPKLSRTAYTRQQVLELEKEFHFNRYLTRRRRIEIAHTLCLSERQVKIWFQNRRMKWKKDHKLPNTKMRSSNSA
For experiment [8], the target named is HOXB4 (Homo sapiens, UniProt P17483 148-234, V174I).
HOXB4 (Homo sapiens, UniProt P17483 148-234, V174I), sequence (P17483 148-234 V174I): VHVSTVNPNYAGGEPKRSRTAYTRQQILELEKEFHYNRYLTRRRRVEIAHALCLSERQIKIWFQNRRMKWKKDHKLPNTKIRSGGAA
Experiment [9] addresses T4, PAX4 (Homo sapiens, UniProt O43316 9-242, R200Q).
T4 sequence: T2 sequence with K192Q

Experiment [10] concerns the target T5, PAX4 (Homo sapiens, UniProt O43316 9-242, F177V).
T5 sequence: T2 sequence with F169V, K192R

Experiment [11] addresses HOXA4 (Homo sapiens, UniProt Q00056 201-287).
Experiment [12] addresses MSX2 (Homo sapiens, UniProt P35548 130-214).
Experiment [13] addresses T6, PAX4 (Homo sapiens, UniProt O43316 9-242, F177Y).
T6 sequence: T2 sequence with F169Y, K192R

Experiment [14] deals with MSX2 (Homo sapiens, UniProt P35548 130-214, F161Y).
MSX2 (Homo sapiens, UniProt P35548 130-214, F161Y), sequence (P35548 130-214 F161Y): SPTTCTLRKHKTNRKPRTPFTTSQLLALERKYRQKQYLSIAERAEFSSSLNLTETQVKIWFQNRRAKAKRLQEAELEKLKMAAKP
The target of experiment [15] is VAX1 (Homo sapiens, UniProt Q5SQQ9 86-172, T142I).
VAX1 (Homo sapiens, UniProt Q5SQQ9 86-172, T142I), sequence (Q5SQQ9 86-172 T142I): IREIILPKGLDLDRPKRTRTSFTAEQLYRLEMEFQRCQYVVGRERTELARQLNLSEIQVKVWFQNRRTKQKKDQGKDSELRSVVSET
In experiment [16] the target is HOXA4 (Homo sapiens, UniProt Q00056 201-287, W262F).
HOXA4 (Homo sapiens, UniProt Q00056 201-287, W262F), sequence (Q00056 201-287 W262F): as the sequence (Q00056 201-287 R217L) above, with L17R, W62F counted along it
Experiment [17] addresses PRRX1 (Homo sapiens, UniProt P54821 80-166).
In experiment [18] the target is VAX1 (Homo sapiens, UniProt Q5SQQ9 86-172, K157R).
VAX1 (Homo sapiens, UniProt Q5SQQ9 86-172, K157R), sequence (Q5SQQ9 86-172 K157R): as the sequence (Q5SQQ9 86-172 T142I) above, with I57T, K72R counted along it

ALX4, sequence (Q9H161 200-286): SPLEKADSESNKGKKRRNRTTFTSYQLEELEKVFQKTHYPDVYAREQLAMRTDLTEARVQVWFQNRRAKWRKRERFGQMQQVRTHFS
MSX2 (Homo sapiens, UniProt P35548 130-214), sequence (P35548 130-214): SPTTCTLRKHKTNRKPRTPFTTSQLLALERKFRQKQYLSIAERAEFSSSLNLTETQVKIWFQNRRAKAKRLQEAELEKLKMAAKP
PRRX1 (Homo sapiens, UniProt P54821 80-166), sequence (P54821 80-166): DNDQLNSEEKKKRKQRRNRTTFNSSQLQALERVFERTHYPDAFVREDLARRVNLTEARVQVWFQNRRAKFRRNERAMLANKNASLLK
HOXB4 (Homo sapiens, UniProt P17483 148-234), sequence (P17483 148-234): as the sequence (P17483 148-234 V174I) above, with I27V counted along it
HOXA4 (Homo sapiens, UniProt Q00056 201-287), sequence (Q00056 201-287): as the sequence (Q00056 201-287 R217L) above, with L17R counted along it
HOXA4 (Homo sapiens, UniProt Q00056 201-287, W262R), sequence (Q00056 201-287 W262R): as the sequence (Q00056 201-287 R217L) above, with L17R, W62R counted along it
PRRX1 (Homo sapiens, UniProt P54821 80-166, F113S), sequence (P54821 80-166 F113S): as the sequence (P54821 80-166) above, with F34S counted along it
HOXA2, sequence (O43364 129-215 R185T): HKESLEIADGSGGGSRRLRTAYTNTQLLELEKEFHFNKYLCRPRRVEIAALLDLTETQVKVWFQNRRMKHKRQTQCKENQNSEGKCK

Regarding ATAATTAT, the binding signal with HOXB4 [1] is 13.7 upbm affinity estimate (log intensity, higher = more binding, comparable within an allelic series); with VENTX [2], 11.9 upbm affinity estimate (log intensity, higher = more binding, comparable within an allelic series); with HOXA4 [3] it was 10.9 upbm affinity estimate (log intensity, higher = more binding, comparable within an allelic series); with ALX4, 14.2 upbm affinity estimate (log intensity, higher = more binding, comparable within an allelic series); with PAX4 [4], 11.9 upbm affinity estimate (log intensity, higher = more binding, comparable within an allelic series); with PRRX1 [5] it was 11.7 upbm affinity estimate (log intensity, higher = more binding, comparable within an allelic series). Further, the binding signal in the experiment with VENTX [6] was 11.8 upbm affinity estimate (log intensity, higher = more binding, comparable within an allelic series); with HOXA2 it was 13.6 upbm affinity estimate (log intensity, higher = more binding, comparable within an allelic series); with HOXA4 [7], 12.7 upbm affinity estimate (log intensity, higher = more binding, comparable within an allelic series); in the experiment with HOXB4 [8], 14.5 upbm affinity estimate (log intensity, higher = more binding, comparable within an allelic series); in the experiment with PAX4 [9], 12.3 upbm affinity estimate (log intensity, higher = more binding, comparable within an allelic series); in the experiment with PAX4 [10] it was 10.9 upbm affinity estimate (log intensity, higher = more binding, comparable within an allelic series). In addition, the binding signal in the experiment with HOXA4 [11] was 14.3 upbm affinity estimate (log intensity, higher = more binding, comparable within an allelic series); in the experiment with MSX2 [12], 14 upbm affinity estimate (log intensity, higher = more binding, comparable within an allelic series); with PAX4 [13] it was 11.3 upbm affinity estimate (log intensity, higher = more binding, comparable within an allelic series); in the experiment with MSX2 [14], 13.6 upbm affinity estimate (log intensity, higher = more binding, comparable within an allelic series); with VAX1 [15], 13.3 upbm affinity estimate (log intensity, higher = more binding, comparable within an allelic series); with HOXA4 [16], 12.1 upbm affinity estimate (log intensity, higher = more binding, comparable within an allelic series). Also, the binding signal was 13.6 upbm affinity estimate (log intensity, higher = more binding, comparable within an allelic series) with PRRX1 [17] and 13.3 upbm affinity estimate (log intensity, higher = more binding, comparable within an allelic series) with VAX1 [18].
In the case of ATTAATTG, the binding signal with HOXB4 [1] was 13.4 upbm affinity estimate (log intensity, higher = more binding, comparable within an allelic series); with VENTX [2] it was 12.2 upbm affinity estimate (log intensity, higher = more binding, comparable within an allelic series); in the experiment with HOXA4 [3], 10.7 upbm affinity estimate (log intensity, higher = more binding, comparable within an allelic series); with ALX4, 14.2 upbm affinity estimate (log intensity, higher = more binding, comparable within an allelic series); with PAX4 [4] it was 11.8 upbm affinity estimate (log intensity, higher = more binding, comparable within an allelic series); in the experiment with PRRX1 [5], 11.4 upbm affinity estimate (log intensity, higher = more binding, comparable within an allelic series). Moreover, the binding signal with VENTX [6] is 11.9 upbm affinity estimate (log intensity, higher = more binding, comparable within an allelic series); with HOXA2, 13.3 upbm affinity estimate (log intensity, higher = more binding, comparable within an allelic series); with HOXA4 [7] it was 12.5 upbm affinity estimate (log intensity, higher = more binding, comparable within an allelic series); with HOXB4 [8] it was 14.2 upbm affinity estimate (log intensity, higher = more binding, comparable within an allelic series); in the experiment with PAX4 [9] it was 12.2 upbm affinity estimate (log intensity, higher = more binding, comparable within an allelic series); with PAX4 [10] it was 10.7 upbm affinity estimate (log intensity, higher = more binding, comparable within an allelic series). Further, the binding signal was 14 upbm affinity estimate (log intensity, higher = more binding, comparable within an allelic series) with HOXA4 [11]; 14 upbm affinity estimate (log intensity, higher = more binding, comparable within an allelic series) with MSX2 [12]; 11.2 upbm affinity estimate (log intensity, higher = more binding, comparable within an allelic series) with PAX4 [13]; 13.7 upbm affinity estimate (log intensity, higher = more binding, comparable within an allelic series) in the experiment with MSX2 [14]; 12.9 upbm affinity estimate (log intensity, higher = more binding, comparable within an allelic series) in the experiment with VAX1 [15]; 11.8 upbm affinity estimate (log intensity, higher = more binding, comparable within an allelic series) with HOXA4 [16]. In addition, the binding signal with PRRX1 [17] is 13.4 upbm affinity estimate (log intensity, higher = more binding, comparable within an allelic series); with VAX1 [18], 12.9 upbm affinity estimate (log intensity, higher = more binding, comparable within an allelic series).
Take AGTAATTA: the binding signal with HOXB4 [1] was 13.6 upbm affinity estimate (log intensity, higher = more binding, comparable within an allelic series); with VENTX [2] it was 12.5 upbm affinity estimate (log intensity, higher = more binding, comparable within an allelic series); in the experiment with HOXA4 [3], 10.9 upbm affinity estimate (log intensity, higher = more binding, comparable within an allelic series); with ALX4, 14.3 upbm affinity estimate (log intensity, higher = more binding, comparable within an allelic series); with PAX4 [4], 11.9 upbm affinity estimate (log intensity, higher = more binding, comparable within an allelic series); in the experiment with PRRX1 [5], 11.7 upbm affinity estimate (log intensity, higher = more binding, comparable within an allelic series). Moreover, the binding signal is 12.6 upbm affinity estimate (log intensity, higher = more binding, comparable within an allelic series) with VENTX [6]; 13.9 upbm affinity estimate (log intensity, higher = more binding, comparable within an allelic series) with HOXA2; 13.1 upbm affinity estimate (log intensity, higher = more binding, comparable within an allelic series) in the experiment with HOXA4 [7]; 14.4 upbm affinity estimate (log intensity, higher = more binding, comparable within an allelic series) with HOXB4 [8]; 12.3 upbm affinity estimate (log intensity, higher = more binding, comparable within an allelic series) in the experiment with PAX4 [9]; 10.7 upbm affinity estimate (log intensity, higher = more binding, comparable within an allelic series) with PAX4 [10]. The binding signal is 14.3 upbm affinity estimate (log intensity, higher = more binding, comparable within an allelic series) with HOXA4 [11]; 14.2 upbm affinity estimate (log intensity, higher = more binding, comparable within an allelic series) with MSX2 [12]; 11.1 upbm affinity estimate (log intensity, higher = more binding, comparable within an allelic series) in the experiment with PAX4 [13]; 13.9 upbm affinity estimate (log intensity, higher = more binding, comparable within an allelic series) in the experiment with MSX2 [14]; 13.9 upbm affinity estimate (log intensity, higher = more binding, comparable within an allelic series) in the experiment with VAX1 [15]; 12.6 upbm affinity estimate (log intensity, higher = more binding, comparable within an allelic series) with HOXA4 [16]. Also, the binding signal is 13.6 upbm affinity estimate (log intensity, higher = more binding, comparable within an allelic series) with PRRX1 [17] and 13.9 upbm affinity estimate (log intensity, higher = more binding, comparable within an allelic series) with VAX1 [18].
Take AATTAATA: the binding signal is 13.2 upbm affinity estimate (log intensity, higher = more binding, comparable within an allelic series) in the experiment with HOXB4 [1]; 11.9 upbm affinity estimate (log intensity, higher = more binding, comparable within an allelic series) in the experiment with VENTX [2]; 10.8 upbm affinity estimate (log intensity, higher = more binding, comparable within an allelic series) with HOXA4 [3]; 14 upbm affinity estimate (log intensity, higher = more binding, comparable within an allelic series) with ALX4; 12 upbm affinity estimate (log intensity, higher = more binding, comparable within an allelic series) with PAX4 [4]; 11.4 upbm affinity estimate (log intensity, higher = more binding, comparable within an allelic series) with PRRX1 [5]. Moreover, the binding signal with VENTX [6] is 11.6 upbm affinity estimate (log intensity, higher = more binding, comparable within an allelic series); in the experiment with HOXA2 it was 12.6 upbm affinity estimate (log intensity, higher = more binding, comparable within an allelic series); with HOXA4 [7], 12.3 upbm affinity estimate (log intensity, higher = more binding, comparable within an allelic series); with HOXB4 [8], 13.9 upbm affinity estimate (log intensity, higher = more binding, comparable within an allelic series); with PAX4 [9], 12.3 upbm affinity estimate (log intensity, higher = more binding, comparable within an allelic series); with PAX4 [10] it was 10.8 upbm affinity estimate (log intensity, higher = more binding, comparable within an allelic series). Further, the binding signal with HOXA4 [11] was 13.8 upbm affinity estimate (log intensity, higher = more binding, comparable within an allelic series); with MSX2 [12], 13.5 upbm affinity estimate (log intensity, higher = more binding, comparable within an allelic series); in the experiment with PAX4 [13], 11.2 upbm affinity estimate (log intensity, higher = more binding, comparable within an allelic series); in the experiment with MSX2 [14], 13.2 upbm affinity estimate (log intensity, higher = more binding, comparable within an allelic series); with VAX1 [15], 12.8 upbm affinity estimate (log intensity, higher = more binding, comparable within an allelic series); in the experiment with HOXA4 [16] it was 11.8 upbm affinity estimate (log intensity, higher = more binding, comparable within an allelic series). Besides, the binding signal with PRRX1 [17] was 13.4 upbm affinity estimate (log intensity, higher = more binding, comparable within an allelic series); with VAX1 [18] it was 12.5 upbm affinity estimate (log intensity, higher = more binding, comparable within an allelic series).
